Assay results published in PubChem BioAssay AID1347041 (National Center for Advancing Translational Sciences (NCATS), 2019).
Out of some 480,000 compounds screened, about 740 (0.15%) were called active. For the sample, actives were picked, then their nearest neighbours and some compounds at random. Values without a mark were called inactive. Cut-off read from the data, not from the text of the source: active = activity change below about -30%; inconclusive = mostly about -25% to -30%; inactive = weaker than that.

biological target: L-lactate dehydrogenase A chain (Homo sapiens) (UniProt P00338); assay: qHTS assay for inhibitors of human lactate dehydrogenase; conditions: purified LDHA, NADH/diaphorase-resazurin fluorescence; active compounds read low;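 note: values are at about 110 or 230 µM; plate controls were DMSO wells for no effect and wells without enzyme for full effect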
Source text: LDH is a key glycolytic enzyme that catalyzes the final step in the glycolytic pathway, reducing pyruvate to lactate and regenerating NAD+ equivalents necessary for continued glycolysis. LDHA has been linked to the carcinogenesis and malignancy in numerous forms of cancers and many other diseases. Consequently, both pharma and academia have invested in significant research efforts to identify small molecule therapeutics. Such attempts have been stalled or abandoned due to limited success in discovering potent and drug-like inhibitors that can be utilized to validate LDHA in vivo as a drug target, a necessary step toward advancing such a molecule towards the clinic Towards this goal we designed and performed a quantitative high-throughput screening (qHTS) campaign to discover novel compounds that are potent inhibitors of LDHA enzyme activity and cancer cell line growth.
The assay was optimized to 1536-well plates. Briefly, 3 µL of human lactate dehydrogenase 5 (#A38558H, Meridian Life Science, Inc., Memphis, TN) in LDH assay buffer (200 mM Tris HCl pH 7.4, 100 microM EDTA and 0.01% Tween-20) was added to a black solid bottom 1536-well assay plate (Greiner Bio-One) using a BioRAPTR FRD dispenser (Beckman Coulter, Brea, CA). A 1536-well pintool dispenser outfitted with 20 nL pins (Wako Automation, San Diego, CA) was used to transfer 23 nL of DMSO-solubilized compound (both library and vehicle controls) to each 1536-well assay plate. Following compound transfer, 1 µL of substrate solution containing NADH and sodium pyruvate (Sigma-Aldrich, St. Louis, MO) in LDH assay buffer was dispensed via BioRAPTR FRD to initiate the reaction. Final concentrations in the 4 microL reaction volume were 2 nM LDHA enzyme, 0.06 mM NADH and 0.2 mM sodium pyruvate. Following a 5 minute incubation period at room temperature, 1 µL of detection reagent (C. kluyveri diaphorase (Sigma-Aldrich) and resazurin sodium salt (Sigma-Aldrich) in LDH assay buffer) was added to a total volume of 5 µL. Final concentrations of detection reagents were 0.133 mg/mL diaphorase and 37 µM resazurin. Plates were immediately transferred to a ViewLux microplate imager (PerkinElmer, Waltham, MA), and any resulting resorufin fluorescence was measured (ex540, em590 nm) at 0 and 20 minutes. Fluorescence was normalized using enzyme-free and DMSO-treated control wells on each plate.

SMILES	activity change
O=C(NN=Cc1ccccc1O)NN=Cc1ccccc1O	-72% (active)
CC(C)(C)C(=O)N1CCC(C(=O)N2CCC(c3nc4ccccc4o3)CC2)CC1	0.769%
O=C(CCc1nc(-c2ccccc2)no1)N1CCc2sccc2C1c1cccs1 (stereo not given)	9.21%
NC(N)=Nc1ccc(F)cc1	0.928%
N#Cc1cc(NCC(=O)N2CCNC2=O)ccc1Cl	-31.1% (active)
CC(C)(C)c1ccc(-c2nnc(SCC(=O)NC(=O)NC3CCCC3)n2Cc2ccco2)cc1	9.16%
CCN(c1ccccc1)c1nnc(NC(=O)Nc2ccccc2OC)s1	-2.61%
CCc1nc(C#N)c(NCC(c2cccs2)N2CCOCC2)o1 (stereo not given)	4.58%
CCCn1nc(C(=O)Nc2ccc(OC)c(NC(C)=O)c2)c2ccccc2c1=O	-2.1%
Cc1cc(N2CCC(C)CC2)n2nc(-c3ccccc3)nc2n1	7.05%
Fc1ccc(-n2c(Cc3ccccc3)nnc2SCc2ccc(Br)cc2)cc1	11.5%
CCCNc1c(NS(=O)(=O)c2ccc(F)c(F)c2)c(=O)oc2ccccc12	0.151%
CC(NC(=O)c1cc(Cl)sc1Cl)C12CC3CC(CC(C3)C1)C2 (stereo not given)	1.53%
CC(C)CC(=O)Nc1ccc(N2CCCC2)cc1	39.8%
CC(N)c1cccc([N+](=O)[O-])c1 (stereo not given)	8.12%
CCN(CC(=O)Nc1cccc(S(=O)(=O)N2CCCCC2)c1)Cc1ccccc1	-5.08%
CCn1c(SCC(=O)NCC(F)(F)F)nnc1-c1ccncc1	-0.908%
Fc1cccc(Cl)c1CNc1ccc(Cl)cc1	11.8%
CCCc1cc(=O)oc2cc(OC(C)C(=O)Nc3cccc(C(C)=O)c3)ccc12 (stereo not given)	1.35%
COc1cccc2cc(C(=O)N3CCN(c4cccc(C(F)(F)F)c4)CC3)c(=O)oc12	3.43%

SMILES	activity change
COc1ccc(NC(=O)c2cnn3c2NC(C(=O)O)=CC3c2ccc(F)cc2)cc1 (stereo not given)	18.2%
COc1ccccc1OCCCCCCN1CCN(C)CC1	-2.1%
CC1CCCN(CCOCCOc2ccccc2-c2ccccc2)C1 (stereo not given)	-8.67%
Cc1ccccc1CC(=O)Nc1ccc(N2CCOCC2)c(Cl)c1	-4.8%
FC(F)(F)c1ccc(Cl)c(N/N=C/c2c(Cl)cccc2Cl)c1	-0.292%
CCN(CC)S(=O)(=O)c1ccc(C)c(NS(=O)(=O)c2cccc(C#N)c2)c1	-34.7% (active)
Cc1cc(C)c(/C=N/NC(=O)c2ccccc2)c(C)c1	4.2%
Cc1oc(-c2ccccc2)nc1CC(=O)N(C)CC(=O)Nc1cccc2ccccc12	-30.2% (active)
CC1=C(C(=O)Nc2cccc(C)c2C)C(c2ccc(C)cc2)NC(=O)N1 (stereo not given)	-9.14%
Cn1c(/C(C#N)=C2/CCCCCN2)nc2ccccc21	1.28%
Cn1c(=O)n(C)c2cc(SCc3ccco3)c(NC(=O)c3ccc(C(C)(C)C)cc3)cc21	-5.57%
CCCn1c(N)c(-c2csc(Nc3ccc(F)cc3)n2)c(=O)n(C)c1=O	2.91%
O=C(OCc1ncc(-c2ccccc2)o1)c1c(F)cccc1Cl	-4%
COc1ccc(-c2cc(C(=O)O)c3cc(C)ccc3n2)cc1OC	6.4%
NS(=O)(=O)c1ccc(N2C(=O)C3C4CC(C(Br)C4Br)C3C2=O)cc1 (stereo not given)	-58.8% (active)
COc1cc(Cl)c(C)cc1NC(=O)C(C)N1CCN(CCc2ccccc2)CC1 (stereo not given)	-11.8%
COc1ccc(-c2csc(-c3cc4c([nH]c3=O)CC(c3ccco3)CC4=O)n2)cc1F (stereo not given)	6.35%
COc1ccc(CNS(=O)(=O)c2ccc(-c3ccc(=O)[nH]n3)s2)cc1	-1.99%
COc1ccc(Oc2c(C)oc3cc(OCC(=O)N4CCC(C(N)=O)CC4)ccc3c2=O)cc1	-1.42%
CC(C)CC(NC(=O)COc1ccc(Oc2ccccc2)cc1)C(=O)O (stereo not given)	-0.172%

SMILES	activity change
Cn1c(SCC(=O)Nc2cccc(F)c2)nc2c(=O)[nH]cnc21	11%
COc1ccccc1CCNC(=O)CSc1ccc(-c2ccccn2)nn1	8.88%
Cc1nc2cc(NC(C)C(=O)Nc3ccccc3Cl)ccc2o1 (stereo not given)	-7.75%
CCN(CC)C(=O)c1ccc(CSC(F)F)o1	-3.64%
Cc1cc(/C=C(/C#N)c2nc3ccccc3n2C)cc(C)c1O	-32.2% (active)
c1ccc(Oc2ccc(CNc3ncccn3)cn2)cc1	-10.1%
N=C(N)CCl	0.754%
COc1ccc(C(=O)Nc2oc3ccc(Cl)cc3c(=O)c2-c2ccc3c(c2)OCO3)cc1	-4.91%
Cc1ccc(-c2nc(=N)sn2Cc2ccccc2)cc1	-80.9% (active)
COc1ccc2oc(=O)c(S(=O)(=O)N3CCCCCC3)cc2c1	-6.37%
Cc1ccc(NC(=O)CN(C)C(=O)c2nc(-c3ccccc3)oc2C)cc1	-4.78%
Cc1ccc2oc(C(=O)Nc3ccccc3F)cc(=O)c2c1	7.9%
O=C(CCn1ccccc1=O)Nc1ccc(Cl)cc1Cl	11.9%
CCc1n[nH]c(=S)n1/N=C/c1c[nH]c2ccc(Br)cc12	-11%
O=C(O)COCCOCC(=O)O	-30% (active)
CCc1nc2nc(C)cc(Nc3ccc(F)c(Cl)c3)n2n1	-6.31%
CCOC(=O)c1cc(S(=O)(=O)Nc2cccc(C)c2C)[nH]n1	-1.21%
O=C(COc1ccccc1C(=O)Nc1ccccc1)NC1CC1	2.72%
Cc1ccc(C)c(-n2c3c(cc(C#N)c2=O)C(=O)CC(c2ccccc2)C3)c1 (stereo not given)	-0.429%
COc1ccc(-c2c(C)c3cc(OS(=O)(=O)c4ccc(F)cc4)ccc3oc2=O)cc1OC	1.58%
